# Source: PubChem
# RORg inh: blocks mouse ROR gamma transcriptional activity; P51450; Drosophila S2 Gal4-RORgamma UAS-luciferase reporter, 20 h; Potency, µM (series often up to 53.6 µM), inactives show top-dose activity change, negative = inhibition, hits mostly inhibitors; hit rate 5.4% among 310,000; also: potency is read from the fitted curve at half-maximal effect; nearly all actives have a fitted effect of over 60% in size
# Target sequence (P51450 whole entry, looked up, the tested form may be a part): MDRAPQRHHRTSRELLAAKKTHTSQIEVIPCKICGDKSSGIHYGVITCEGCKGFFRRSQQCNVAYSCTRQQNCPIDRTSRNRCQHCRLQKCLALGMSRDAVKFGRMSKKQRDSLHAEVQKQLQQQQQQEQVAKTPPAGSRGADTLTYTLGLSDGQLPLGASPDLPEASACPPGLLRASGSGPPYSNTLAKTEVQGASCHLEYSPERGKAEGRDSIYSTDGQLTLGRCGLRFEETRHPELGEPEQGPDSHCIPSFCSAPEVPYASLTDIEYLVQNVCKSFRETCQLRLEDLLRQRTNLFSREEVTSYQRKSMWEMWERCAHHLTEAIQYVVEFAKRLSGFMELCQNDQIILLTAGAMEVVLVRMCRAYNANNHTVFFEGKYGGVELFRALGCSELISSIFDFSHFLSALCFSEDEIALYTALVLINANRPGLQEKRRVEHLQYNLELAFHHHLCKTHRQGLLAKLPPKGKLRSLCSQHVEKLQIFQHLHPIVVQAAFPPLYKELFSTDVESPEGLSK
#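 Luminescence from a UAS-regulated Photinus luciferase reporter in stably transfected Drosophila Schneider cells is measured; decreased signal marks ROR gamma inhibition. Fusion expression is induced by 700 uM copper sulfate for 20 hr.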
# IL-1B inflam inh: blocks inflammasome-driven IL-1 beta release | THP-1 LPS/ATP IL-1B secretion, AlphaLISA, 16 h; stronger effect = lower value | activity change, % at 57.5 µM | hit rate 4.7% among 360,000; in the data active = activity change below about -50%; inconclusive = mostly about -30% to -49%
#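 Secreted IL-1B measured by AlphaLISA bead assay after 16 h compound exposure of THP-1 cells; compounds (final up to 57.5 uM) added 1 h before LPS (250 ng/mL) and ATP (1.25 mM) stimulation; lower signal means less secretion.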
# ELG1 repair inh: blocks ELG1-dependent DNA repair in HEK293T cells | Potency, µM (top dose mostly 46.1 µM), for the others: top-dose activity change, negative = inhibition, usual class: inhibitors | hit rate 2.3% among 330,000 | HEK293T ELG1-luciferase reporter, luminescence, 16 h; DNA damage induced by 5-fluorouridine | AID 504467; also: potency is read from the fitted curve at half-maximal effect; nearly all actives have a fitted effect of over 55% in size
#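 Luminescence from the luciferase reporter, measured 30 min after ONE-Glo reagent at room temperature, was the read-out. Beforehand, 2,000 cells per well were exposed for 16 hr at 37 °C to 5-fluorouridine together with compound or vehicle.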
# TDP1 cell noCPT: qHTS for Inhibitors of human tyrosyl-DNA phosphodiesterase 1 (TDP1): qHTS in cells in absence of CPT. DT40 Tdp1-/- hTDP1 cells, no CPT, ATP luminescence, 48 h. Potency, µM (highest dose often 46.2 µM), inactives show at the highest dose activity change, negative = growth inhibition, most hits filed as inhibitors. hit rate 15% among 420,000. AID 686978, 2013; also: potency is read from the fitted curve at half-maximal effect; nearly all actives have a fitted effect of over 55% in size
#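 Compound effects on proliferation are scored in DT40 Tdp1-/-;hTDP1 cells in the absence of CPT. ATP levels (CellTiter-Glo luminescence) are recorded after a ≥48 hr, 37 °C incubation.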
# DT40 TDP1 CPT: growth inhibition of DT40 Tdp1-/-;hTDP1 cells with camptothecin (screen for TDP1 inhibitors); chicken DT40 Tdp1-/-;hTDP1 cells + 20 nM CPT, ATP luminescence, 48 h; Potency, µM (highest dose often 46.2 µM), without a hit: top-dose activity change, negative = growth inhibition, actives largely listed as inhibitors; hit rate 12% among 420,000; AID 686979; also: potency is read from the fitted curve at half-maximal effect; nearly all actives have a fitted effect of over 55% in size
#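 Chicken DT40 Tdp1-/- cells complemented with human TDP1, 400 cells/well, exposed to compounds plus 20 nM camptothecin for at least 48 h at 37 C; viability read as ATP content by CellTiter-Glo luminescence.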
# Gal4-VP16 FLuc: counter-screen for ROR gamma inhibitors: Gal4-VP16 reporter; AID 2546; hit rate 3.5% among 310,000; Potency, µM (series often up to 53.6 µM), inactives show at the top dose activity, negative = inhibition, hits mostly inhibitors; Drosophila S2 Gal4-VP16 UAS-luciferase, luminescence, 20 h;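 also: Gal4-VP16 expression switched on by copper sulfate through the metallothionein promoter; potency is read from the fitted curve at half-maximal effect; nearly all actives have a fitted effect of over 50% in size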
# * hit, by the source's call; u = inconclusive; x = no result given; [ ] = dose if it differs, or a comment. Only some compounds are listed: those with a hit (about 21% of all), similar ones and a draw of the others. Unless noted, calls follow the shape of the dose curve; as a rule, active = well fitted curve in the direction sought with a large enough effect; inconclusive = small, poorly fitted or top-dose-only effect, or another doubt; inactive = no such curve, though single readings can be large; an effect the other way counts as inactive or inconclusive. % is scaled to controls: 0 for no effect and ±100 for the full control effect.
SMILES,RORg inh,IL-1B inflam inh,ELG1 repair inh,TDP1 cell noCPT,DT40 TDP1 CPT,Gal4-VP16 FLuc
C=CCN(c1ccccc1)S(=O)(=O)c1cccc(C(=O)NNC(=O)c2ccncc2)c1,x,-15,30%,u,-12%,x
Cc1cc(C(=O)CSc2nnc(C3CC3)n2C2CC2)c(C)n1C(C)C,x,-30,u,1%,-5%,x
CCCCCCCCCn1c2c(c(=N)c3c1CCC3)CCCC2,4µM*,-99*,u,0.018µM*,0.026µM*,u
O=C(CCN1C(=O)S/C(=C\c2ccccc2)C1=O)N1CCOCC1,x,-80*,x,-30%,u,x
COc1cc(NC(=S)NC(=O)c2cccs2)ccc1NC(=O)C(C)C,13µM*,-12,2%,u,u,u
COC(=O)NC(=S)Nc1ccc(Oc2ccc(Cl)cc2Cl)c(Cl)c1,2.2µM*,48,-26%,4.6µM*,9.2µM*,u
O=C1CC2(CCN(C(=O)c3ccccc3Cl)CC2)Oc2ccccc21,x,-18,u,u,u,x
Cc1ccc2nc(Nc3ccc(F)cc3)c3nncn3c2c1,u,27,17%,7%,-17%,-5%
O=C(NCCOc1ccccc1F)C1CC(=O)N(c2ccc3c(c2)OCCO3)C1 (stereo not drawn),x,8,2%,7%,-12%,x
CCNC(=O)C[C@@H]1C=C[C@@H](NS(=O)(=O)c2ccc(F)cc2)[C@@H](CO)O1,x,11,x,12%,12%,x
O=C(/C=C/c1ccccc1)NC(=S)NNC(=O)c1cnccn1,-2%,34,20%,5.8µM*,3.3µM*,-4%
COc1cccc(NC(=O)Nc2cccc(C)n2)c1,9%,-28,u,u,-19%,-11%
Cc1nc(-c2ccc(S(=O)(=O)N3CCCCCC3)cc2)cs1,27%,-13,u,u,u,19%
C=Cc1ccccc1Cl,-1%,x,x,x,x,-1%
CSc1cccc(NC(=S)N2CCC(N(C)C3CCCCC3C)CC2)c1 (stereo not drawn),13µM*,-69*,5%,u,10%,-71%
Cc1ccc2c(c1)c1c(c(=O)n(-c3ccccc3)c(=O)n1CC(=O)NCCC1=CCCCC1)n2C,x,x,x,7%,-27%,x
O=C(Nc1cc(-c2ccccc2)[nH]n1)c1ccccc1,-36%,-54*,u,u,-3%,-21%
CCOC(=O)NNC(=O)CCn1c2c(c3ccccc31)CCCC2,17%,u,18µM*,u,u,-23%
Cc1c(CCC(C)C)c(=O)n2c([nH]c3ccccc32)c1C#N,8%,19,-15%,5.8µM*,u,0%
CCC(=O)N1CCc2cc(Br)cc(S(=O)(=O)CCC(=O)N(CC)CC)c21,14%,14,14%,6%,22%,16%
O[C@@H]1CO[C@H]2[C@@H]1OC[C@@H]2O,-1%,x,x,-8%,8%,-10%
Cc1ccc(Cn2c(=S)[nH]c3ccc(N4CCOCC4)cc3c2=O)o1,3.2µM*,u,-21%,16µM*,u,4µM*
COc1ccccc1-n1c(/C=C/c2c(C)n(C)c3ccccc23)nc2ccccc2c1=O,x,x,x,3.7µM*,u,x
CC(C)(C)NC(=O)NC(=O)CN1C(=O)NC(C)(c2ccccc2)C1=O (stereo not drawn),15%,13,7%,u,-24%,-1%
CC(C)CC1OC(=O)C2=CCCCC21 (stereo not drawn),5%,x,x,x,x,3%
